Drawing on PubChem BioAssay (NCI), this text covers growth for seven compounds.

The panel holds about 83,000 compounds, 20% with a hit somewhere; the sample as a whole holds those more often.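 Note: values are percent growth. 100 is the growth of untreated cells, values between 100 and 0 indicate rising inhibition; between -100 and 0 indicates cell death.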 Unmarked numbers belong to inactive results. Active and inactive are the calls of the source. Rule for the calls: active = growth percent below 10; inactive = the rest.

What all share (assay): NCI-60 one-dose screen, 48 h (100 = growth as untreated, 0 = no growth, -100 = all killed)
Details in all cases: 10 µM unless noted

Assay [1] relates to DU-145 prostate.
The test system of assay [2] is K-562 leukemia.
For assay [3], the system named is MALME-3M melanoma.
In assay [4] the test system is MDA-MB-231 breast.
The subject of assay [5] is RXF 393 renal.
The test system of assay [6] is SF-268 CNS.
Assay [7] relates to SF-295 CNS.
Assay [8] deals with SF-539 CNS.
The test system of assay [9] is UACC-257 melanoma.
Assay [10] concerns M14 melanoma.
The subject of assay [11] is HCT-15 colon.
The test system of assay [12] is HT29 colon.
Assay [13] relates to SNB-75 CNS.
For assay [14], the system named is SNB-19 CNS.
Assay [15] has as its system U251 CNS.
Assay [16] relates to PC-3 prostate.
For assay [17], the system named is SK-MEL-5 melanoma.
Assay [18] deals with UACC-62 melanoma.
In assay [19] the test system is LOX IMVI melanoma.
In assay [20] the test system is SK-MEL-28 melanoma.

On to `CCCCCCCCCCCCCCCc1cc(O)ccc1[N+](=O)[O-]`, for which the growth in [1] is 104%; in [2], 67.7%; in assay [3], 96.4%; in assay [4] it was 69.2%; in [5], 95%; in assay [6] it was 91.6%. The growth in assay [7] is 94.3%; in assay [8], 103%; in [9], 87.3%; in [10] it was 93.1%; in [11] it was 73.7%; in assay [12], 107%. For the same compound, the growth was 83.1% in assay [13]; 99.9% in [14]; 70.1% in [15]; 59.5% in assay [16]; 76.1% in assay [17]; 67.9% in assay [18]. The growth in assay [19] is 98%; in [20], 102%.

On to `NC(=O)c1noc(C(=O)c2ccccc2)c1N`, for which the growth in [1] is 104%; in assay [2], 89.5%; in assay [3] it was 101%; in assay [4] it was 109%; in assay [5] it was 96.2%; in assay [6] it was 98.4%. For the same compound, the growth in assay [7] was 98.9%; in assay [8], 107%; in assay [9], 102%; in assay [10], 110%; in [11] it was 89.4%; in assay [12] it was 83.6%. Moreover, the growth in [13] is 95.9%; in assay [14], 90.4%; in [15], 85.8%; in assay [16] it was 90.9%; in assay [17] it was 97.9%; in assay [18], 96.6%. Moreover, the growth was 98.8% in assay [19] and 98.6% in [20].

As to `COc1ccc(OC)c(Nc2nc(-c3c(C)nc4sccn34)cs2)c1`, the growth in assay [1] was 81.7%; in assay [2] it was 27.8%; in [3], 88.9%; in assay [4], 71.1%; in assay [5], 83.5%; in assay [6], 102%. The growth is 52.8% in assay [7]; 75.7% in [8]; 81% in assay [9]; 78.6% in assay [10]; 73.6% in assay [11]; 73.6% in [12]. Besides, the growth in [13] was 78.4%; in assay [14] it was 96.9%; in assay [15], 89.5%; in assay [16] it was 37.6%; in [17], 18.8%; in assay [18], 79.6%. The growth in assay [19] is 83.4%; in assay [20], 101%.

Turning to `COc1ccc(C2CC(c3cccc(Nc4ccnc5cc(Cl)ccc45)c3)=NN2c2ccccc2)cc1` (stereo not given), the growth in assay [1] is 82.8%; in [2], 20.7%; in [3], 58.7%; in [4], 74.2%; in assay [5], 99%; in assay [6], 71.2%. Further, the growth was 23% in [7]; 65.4% in [8]; 59.7% in assay [9]; 27% in assay [10]; 46.6% in [11]; 60.8% in [12]. For the same compound, the growth in [13] was 62.5%; in assay [14], 78.3%; in [15], 65.4%; in assay [16] it was 67.5%; in [17], 39.1%; in assay [18], 29.5%. Besides, the growth in assay [19] was 49%; in assay [20], 84.9%.

As to `C1=C\CCCCN2CC[C@H]3[C@H](CCCC/C=C\CCCN4C[C@@H](CCCCC/1)C[C@@H]3C4)C2`, the growth was 93.9% in assay [1]; -19.5% (active) in [2]; 98.9% in assay [3]; 73.9% in [4]; -43.3% (active) in assay [5]; 73.8% in assay [6]. The growth was 51.3% in assay [7]; 31.3% in assay [8]; 84.7% in assay [9]; 1.72% (active) in assay [10]; 25.3% in assay [11]; 9.89% (active) in assay [12]. Further, the growth in assay [13] was 44.3%; in assay [14], 106%; in assay [15], 72.3%; in assay [16] it was 76.7%; in assay [17], 71%; in assay [18], 92%. Further, the growth is 65.5% in assay [19] and -90.3% (active) in assay [20].

`Fc1ccc(-c2ccnc3nc(-c4ccncc4)nn23)cc1`: the growth is 101% in assay [1]; 98.1% in assay [2]; 114% in assay [3]; 113% in assay [4]; 105% in assay [5]; 97.1% in assay [6]. In addition, the growth in [7] is 111%; in [8] it was 101%; in assay [9], 111%; in assay [10], 107%; in assay [11], 103%; in assay [12] it was 97.3%. Also, the growth was 90.1% in assay [13]; 112% in assay [14]; 104% in assay [15]; 97.2% in [16]; 106% in assay [17]; 116% in [18]. Further, the growth in [19] is 100%; in [20], 111%.

On to `Nc1nc(N)c2c(n1)NC(c1sc(Cl)nc1Cl)CC(c1ccc3c(c1)OCO3)=N2` (stereo not given), for which the growth is 35.3% in [1]; 16.9% in assay [2]; 28.8% in assay [3]; 48.8% in assay [4]; -1.6% (active) in [5]; 38.8% in [6]. The growth in assay [7] is 18.5%; in [8], -14.9% (active); in [9] it was 39.2%; in assay [10] it was 18.1%; in [11], 23.9%; in assay [12], 5.28% (active). Moreover, the growth was -1.52% (active) in assay [13]; 36.8% in assay [14]; 10.4% in assay [15]; 48.8% in assay [16]; 11% in [17]; 40.1% in assay [18]. Besides, the growth in [19] is 40.3%; in [20], 57%.
